The results in this text go back to PubChem BioAssay (NCI).

The panel holds about 83,000 compounds, 20% with a hit somewhere; the sample as a whole holds those more often.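 Percent growth is the endpoint: 0 to 100 indicates growth inhibition (40 means 60% inhibition), 0 means no net growth, and negative values indicate cell death.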 Unmarked numbers belong to inactive results. Activity calls are given as the source filed them. The calls were made as follows: active = growth percent below 10; inactive = the rest.

What all share (test): NCI-60 one-dose screen, 48 h (100 = growth as untreated, 0 = no growth, -100 = all killed)
Holding throughout (conditions): 10 µM unless noted

Test [1] has as its system SR leukemia.
Test [2] has as its system RPMI-8226 leukemia.
In test [3] the test system is OVCAR-8 ovarian.
Test [4] has as its system OVCAR-5 ovarian.
Test [5] has as its system OVCAR-4 ovarian.
The subject of test [6] is SK-OV-3 ovarian.
The subject of test [7] is IGROV1 ovarian.
Test [8] deals with OVCAR-3 ovarian.
The test system of test [9] is HS 578T breast.
The subject of test [10] is NCI/ADR-RES ovarian.

As for `O=C(c1ccccc1)N(CCCl)C(=O)N(CCCl)C(=O)c1ccccc1`, the growth in [1] was 94.4%; in test [2], 101%; in test [3], 98.5%; in test [4], 91%; in test [5], 105%; in [6] it was 104%. Moreover, the growth in test [7] is 103%; in test [8], 107%; in test [9], 110%; in test [10] it was 91.8%.
Turning to `COc1cc2c(c(OC)c1OC)-c1ccc(NCc3ccccc3)c(=O)cc1[C@@H](NC(C)=O)CC2`, the growth in test [1] is 2.36% (active); in test [2], 8.4% (active); in test [3] it was 14.5%; in test [4], 41.8%; in test [5] it was 29.6%; in test [6], -6.57% (active). For the same molecule, the growth was -15.6% (active) in [7], -39.2% (active) in [8], 17.3% in test [9] and 66.4% in [10].
As to `C/C(=N/NC(N)=S)c1ccc(C)cc1`, the growth in test [1] was 94.6%; in test [2], 71.4%; in test [3], 76.7%; in [4] it was 111%; in [5] it was 88%; in test [6], 98.8%. The growth is 105% in test [7], 62.8% in test [8], 102% in [9] and 76% in [10].
On to `CCCCCCCCCCCC1N=C(N)N=C(N)N1c1cccc(Br)c1` (centres undefined), for which the growth in test [1] is -29.2% (active); in test [2], -40% (active); in [3], -14.6% (active); in [4], -32.8% (active); in test [5], 55.4%; in test [6] it was 32.6%. For the same molecule, the growth is -30.2% (active) in test [7], -28.6% (active) in [8], 18.9% in [9] and 105% in test [10].
Take `CCCCCCC1N=C(N)N=C(N)N1c1cccc(Cl)c1` (centres undefined): the growth in [1] is 31.5%; in [2] it was 14%; in test [3], 35.7%; in test [4], 58.9%; in test [5] it was 43.9%; in test [6] it was 45.1%. Further, the growth in [7] is 58%; in test [8], 41.5%; in test [9], 55.2%; in test [10] it was 111%.
For the molecule `CCCOS(=O)(=O)c1ccccc1`, the growth in test [1] was 108%; in [2], 71.2%; in test [3], 104%; in test [4], 93%; in test [5], 123%; in test [6], 91.9%. For the same molecule, the growth in [7] is 104%; in [8], 107%; in [9], 126%; in test [10], 110%.
Regarding `CC(C)Nc1ccc(Nc2ccc(NC(C)C)cc2)cc1`, the growth in [1] is 26.2%; in test [2], 17.8%; in test [3], 51.6%; in test [4], 96.3%; in [5], 49.5%; in test [6], 53.2%. In addition, the growth in [7] is 50.7%; in test [8], 31.6%; in test [9], 73.4%; in test [10] it was 95.5%.
`O=C(c1ccccc1)c1cc2ccccc2oc1=O`: the growth in test [1] is 107%; in test [2] it was 84.3%; in test [3], 96.9%; in test [4] it was 102%; in test [5], 95.2%; in test [6] it was 100%. Besides, the growth was 64.8% in [7], 107% in test [8], 90.6% in test [9] and 100% in [10].
Turning to `O=C(Nc1cccc(C(F)(F)F)c1)Oc1ccc(Cl)c2cccnc12`, the growth in [1] is -1.87% (active); in test [2], -37.9% (active); in test [3], -11.1% (active); in [4], 87.7%; in [5], -0.489% (active); in test [6] it was 95.8%. Moreover, the growth in test [7] is 5.79% (active); in test [8], -56.3% (active); in test [9] it was 17.4%; in test [10], 4.64% (active).
Regarding `OC(CSc1ccccc1)CN1CCN(c2ccc(Cl)cc2)CC1` (centres undefined), the growth in test [1] is 86.6%; in test [2], 81.4%; in test [3], 99.6%; in test [4], 102%; in [5] it was 92.1%; in [7], 114%. Moreover, the growth is 121% in test [8], 115% in [9] and 89.1% in test [10].
For `CC(C)(C)c1ccc(O)c(-c2ccccc2)c1`, the growth in [1] is 57.7%; in test [2], 97.1%; in test [3], 107%; in test [4], 111%; in test [5] it was 127%; in test [6], 114%. The results for the growth in test [7], in test [8] and in test [10] were 108%, 111% and 106%, respectively.
As to `Cc1nc(Sc2nc3ccc([N+](=O)[O-])cc3s2)sc1C`, the growth in test [1] is -13.2% (active); in test [2] it was 2.79% (active); in test [3], 19.5%; in test [4] it was 34.8%; in test [5], 36.4%; in test [7], 32%. For the same molecule, the growth is -2.8% (active) in test [8], 50% in [9] and 16.7% in [10].
For `Cc1cc(C(=C2C=CC(=Nc3ccccc3)C=C2)c2ccc(Nc3ccccc3)cc2)ccc1N`, the growth in test [1] was 9.34% (active); in [2], 4.29% (active); in [3] it was -59.3% (active); in test [4], -60% (active); in test [5], -74.2% (active); in test [6], -64.8% (active). For the same molecule, the results for the growth in test [7], in [8] and in test [10] were -26.9% (active), -93.7% (active) and -46.7% (active), respectively.
Turning to `CC(C)c1ccc(Nc2n[nH]c(=S)s2)cc1`, the growth was 101% in test [1]; 108% in [2]; 102% in test [3]; 119% in test [4]; 104% in [5]; 106% in test [7]. The growth is 98.9% in test [8], 116% in test [9] and 102% in test [10].
Take `COc1cc(/C=C2\SC(=S)N(/C=C/c3nc4ccccc4[nH]c3=O)C2=O)cc(OC)c1OC`: the growth in test [1] is 63.6%; in [2] it was 86.2%; in [3], 86.4%; in test [4] it was 88.3%; in [5] it was 84.5%; in [7], 89.8%. Moreover, the growth in [8] is 89.4%; in test [9], 74.4%; in test [10], 86.6%.
